Compound activity (PubChem)
Sampled rows, rich in hits. Any-hit rate of the full collection: about 10%.
hNpr1 antagonist: antagonists of human natriuretic peptide receptor Npr1; AID 1347048; 76,000 compounds, 1.6% hits; HEK293 hNpr1 GloSensor cGMP, ANP-stimulated luminescence; Potency, µM (highest dose often 46.3 µM), without a hit: at the top dose activity change, negative = inhibition, usual class: inhibitors; P16066; calls by dose curve; also: nearly all actives have a fitted effect of over 60% in size
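Compound pre-incubated 30 min at room temperature on GloSensor-loaded HEK293 cells stably carrying hNpr1 and the pGS-40F cGMP biosensor. Stimulation uses hNppA at 0.1 nM final; luminescence is taken at baseline and 20 min post-agonist.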
HEK293 tox: cytotoxic compounds in HEK 293 cells; HEK 293 viability, ATP luminescence (CellTiter-Glo), 48-72 h; Potency, µM (titrated, usually from 115 µM), for inactives: top-dose activity change, negative = cytotoxicity, actives largely listed as inhibitors; 94,000 compounds, 6.6% hits; AID 1345083; also: nearly all actives have a fitted effect of over 60% in size
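Cells seeded first (HEK 293, 250 cells/well), then compound added by pintool. Incubation ran 48 or 72 hr at 37 degree Celsius. CellTiter-Glo was added and luminescence imaged after 10 min at room temperature.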
FLuc inh: inhibitors of firefly (Photinus pyralis) luciferase; P08659; purified P. pyralis luciferase, luminescence, biochemical; Potency, µM (titrated, usually from 115 µM), actives largely listed as inhibitors; 76,000 compounds, 2.5% hits; AID 1347043; also: nearly all actives have a fitted effect of over 65% in size
Target sequence (P08659 whole entry, looked up): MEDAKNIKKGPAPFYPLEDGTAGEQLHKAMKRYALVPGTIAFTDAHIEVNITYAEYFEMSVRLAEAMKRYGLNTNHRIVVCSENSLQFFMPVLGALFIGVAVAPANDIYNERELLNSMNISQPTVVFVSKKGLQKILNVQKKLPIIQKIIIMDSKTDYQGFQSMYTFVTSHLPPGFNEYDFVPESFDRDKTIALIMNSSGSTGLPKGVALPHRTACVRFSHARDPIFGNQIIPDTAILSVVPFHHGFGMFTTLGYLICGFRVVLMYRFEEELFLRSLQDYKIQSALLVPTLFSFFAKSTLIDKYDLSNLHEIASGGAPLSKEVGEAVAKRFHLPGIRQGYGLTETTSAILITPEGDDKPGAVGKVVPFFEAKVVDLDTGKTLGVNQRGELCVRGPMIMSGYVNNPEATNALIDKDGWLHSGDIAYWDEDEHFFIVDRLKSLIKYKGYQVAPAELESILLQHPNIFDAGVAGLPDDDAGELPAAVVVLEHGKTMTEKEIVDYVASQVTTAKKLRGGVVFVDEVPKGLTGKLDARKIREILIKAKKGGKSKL
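Inhibitors were tested against purified firefly luciferase in a biochemical, low-substrate format (both substrates at 10uM) and luminescence measured with a CCD imager.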
NIH3T3 tox: kills NIH 3T3 cells; Potency, µM (top dose mostly 96.7 µM), for inactives: at the highest dose activity change, negative = cytotoxicity, most hits filed as inhibitors; 94,000 compounds, 4.3% hits; NIH 3T3 viability, CellTiter-Glo ATP luminescence, 48-72 h; AID 1345082; also: nearly all actives have a fitted effect of over 55% in size
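NIH 3T3 cells at 400 cells/well received 23 nL of compound by pintool and were incubated 48 or 72 h at 37 °C. Viability was read as ATP-coupled CellTiter-Glo luminescence.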
GPT2 inh: blocks human glutamate pyruvate transaminase 2; Q8TD30; 100,000 compounds, 0.25% hits; AID 1671188; Recombinant GPT2, coupled pyruvate oxidase/HRP Amplex Red fluorescence; Potency, µM (doses to about 57.7 µM), for the others: top-dose activity change, negative = inhibition, most hits filed as inhibitors; also: nearly all actives have a fitted effect of over 60% in size
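Fluorescence of coupled pyruvate oxidase/HRP/Amplex Red system (50uM Amplex, 30 min, dark) reports pyruvate formed by GPT2. Enzyme reaction: 10ng/uL GPT2, 2mM L-alanine, 250uM a-KG, 30 min room temperature, pH 7.5; 50uM AOA control.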
Starred values were filed as active, the others as inactive; i = inactive; ? = inconclusive; · = no result given; [ ] = dose if it differs, or a comment. Unless noted, calls follow the shape of the dose curve; as a rule, active = well fitted curve in the direction sought with a large enough effect; inconclusive = small, poorly fitted or top-dose-only effect, or another doubt; inactive = no such curve, though single readings can be large; an effect the other way counts as inactive or inconclusive. % is scaled to controls: 0 for no effect and ±100 for the full control effect; potency is read from the fitted curve at half-maximal effect.

SMILES	hNpr1 antagonist	HEK293 tox	FLuc inh	NIH3T3 tox	GPT2 inh
COc1cccc(-c2ccc(C(=O)N3CCC(NC(=O)c4cccc(Cl)c4)CC3)cc2)c1	·	?	·	?	-6.9%
Cc1cc(-c2ccnc(-c3nnc(C)n3CCc3ccccc3)c2)ccn1	-11.4%[70.6 µM]	?	i	79.4µM*	-26.3%[88.5 µM]
O=C(c1ccccc1Cl)N1CCN(C(=O)c2nc3cccnc3n(C3CCCC3)c2=O)CC1	·	-16.4%	·	?	i
COc1ccccc1C(=O)NC1CCN(Cc2cccc(-c3ccccc3OC)c2)CC1	·	44.7µM*	·	?	i
COc1ccc(-c2ccc(C(=O)N3CCCC3)cc2)nn1	·	25.1µM*	·	17.8µM*	·
O=C(CCc1nnn2c1CN(C(=O)NCc1ccccc1)CC2)N1CCCC1	·	3.1%	·	-3.7%	?
N#Cc1cccc(CN2CCc3nc(C(=O)NCC4CC4)oc3CC2)c1	-24.4%[70.6 µM]	?	i	?	-2.4%[88.5 µM]
COc1ccc(NC(=O)C2CCN(c3cc(C(F)(F)F)ncn3)CC2)cc1OC	-19.2%	?	i	-25.0%	?
O=C(NCc1ccnc2[nH]ccc12)c1ccccc1Cl	5.2%[70.6 µM]	-14.0%[172 µM]	i	-9.4%[138 µM]	4.4%[88.5 µM]
COc1cccc(C(=O)Nc2cc(-c3ccncc3)nn2C)c1	·	?	·	?	i
COc1cccc(OCC(=O)c2ccc3c(c2)N(CCCC(=O)NCc2ccccc2)C(=O)CO3)c1	-1.9%	?	i	39.8µM*	-8.6%
O=C(c1ccccc1Cl)N1CCN(c2ccnc3ccnn23)CC1	·	-27.9%	·	-26.3%	1.3%
Cc1cccc(NC(=O)c2cc3c(N4CCSCC4)nc(C)cn3n2)c1	-4.8%	39.8µM*	i	?	i
Cc1ccc(-c2ccc(C=O)cc2)cc1Cl	·	?	·	?	1.7%[88.5 µM]
O=C(NCCc1ccccc1)c1cc(-c2ccsc2)c2nncn2n1	·	39.8µM*	·	?	2.5%
O=C(Nc1ccccc1)NC1CCN(Cc2ccc(-c3ccsc3)cc2)C1 (centres undefined)	·	?	·	?	i
COc1ccccc1N1CCN(C2CCCN(C3CCN(Cc4ccccc4)CC3)C2)CC1 (centres undefined)	-2.1%	?	i	?	-3.9%
COc1ccc(-c2cn3cc(C(=O)N4CCOCC4)nc3s2)cc1	·	63.1µM*	·	?	i
Cc1cc(C(=O)N2CCCC(CCc3c(F)cccc3F)C2)nc(C)n1 (centres undefined)	3.9%	?	i	?	3.4%
Cc1ccc(C(=O)N2CCC23Cc2ccccc2NC3=O)cc1 (centres undefined)	0.0%[70.6 µM]	100µM*	i	-18.2%[138 µM]	i
COc1ccc(CN2Cc3[nH]cnc3C[C@H]2c2nc(-c3ccc(C)cc3)no2)cc1	-21.9%[70.6 µM]	100µM*	39.8µM*	79.4µM*	4.1%[88.5 µM]
COc1ccccc1C(O)c1nc(Nc2ccc(C(C)C)cc2)n[nH]1 (centres undefined)	-11.0%[70.6 µM]	100µM*	i	?	-24.2%[88.5 µM]
COc1ccc(-c2nnc3ccc(NC(C)C)nn23)nc1	-3.4%[70.6 µM]	-10.0%[230 µM]	i	50.1µM*	0.5%[88.5 µM]
COC(=O)N1CCC(C(=O)N2CCCC2c2nc3ccncc3[nH]2)CC1 (centres undefined)	·	-3.3%	·	-22.1%	2.7%
Cn1nc(-c2ccncc2)cc1NC(=O)c1ccc(Cl)cc1	·	?	·	?	-7.4%[88.5 µM]
O=C(O)c1cc(N(Cc2ccc(C3CCCCC3)cc2)C(=O)c2ccc(Oc3ccccc3)cc2)ccc1O	·	·	·	·	-15.2%
COC(=O)c1ccc2nc(C[C@@H]3C[C@@H](C(C)C)[C@H](CN)C=C3C)[nH]c2c1	-10.2%[70.6 µM]	?	i	63.1µM*	i
Cc1cccc(-c2cccc(CN3CCC(NC(=O)c4ccccc4C)CC3)c2)c1	·	39.8µM*	·	31.6µM*	i
O=C1c2ccccc2-[n+]2ccc3c([nH]c4ccccc43)c21	·	·	·	·	0.273µM*
